Only a sample is shown.
aSyn UTR act = Activators via SNCA 5'UTR binding, MLPCN. alpha-synuclein 5'UTR reporter, activators screen. activity score, % (tested at 7.5 µM), hits read low. 300,000 tested, 7.1% active. AID 1814; in the data active = activity score below about -60%
Large screens that a line does not name were inactive.

CCOC(=O)CNC(=O)c1sc(NC(=O)c2cccc(F)c2)nc1C	aSyn UTR act -98
O=C(COc1ccc(F)cc1)Nc1nc2c(s1)CCCC2	aSyn UTR act -92
CC(C)N1CCC2(CC1)N=C(c1ccc3c(c1)OCO3)CC(c1cc(Cl)ccc1O)N2 (stereo not drawn)	aSyn UTR act -173
CCCN=Cc1sc2ccc(OCC)cc2c1O	aSyn UTR act -126
O=C(Nc1cc([N+](=O)[O-])ccc1O)c1cccc([N+](=O)[O-])c1	aSyn UTR act -96
CCOC(=O)C(NC(=O)c1ccccc1Cl)(Nc1ccc(C)c(C)c1)C(F)(F)F (stereo not drawn)	aSyn UTR act -81
C=CCn1c(COc2ccc(OC)cc2)nc2ccccc21	aSyn UTR act -75
O=C(N/N=C/c1cn(-c2cccs2)nc1-c1ccccc1)c1ccc(O)cc1	aSyn UTR act -65
O=C(Cc1ccc(-c2ccccc2)cc1)Nc1ccccn1	aSyn UTR act -118
COc1cc(C)c(C(C)C)cc1S(=O)(=O)n1cnc(C)c1	none
COc1cccc2sc(NC(=O)c3ccc(Br)s3)nc12	aSyn UTR act -146
O=C(Nc1cccnc1)c1sc2cccc(F)c2c1Cl	aSyn UTR act -166
N#Cc1ccccc1OCC(=O)Nc1ccc2c(c1)OCCCO2	aSyn UTR act -159.7
Cc1ccc(NC(=O)c2ccc3c(=O)n4c(nc3c2)CCCCC4)nc1	aSyn UTR act -72
Cc1ccc(C(=O)Nc2cnc3sc(C)nn3c2=O)cc1	aSyn UTR act -99.7
COc1ccccc1CCC(=O)Nc1ncc(C)s1	aSyn UTR act -83
Oc1cccc(C(Nc2nccs2)c2ccc3cccnc3c2O)c1 (stereo not drawn)	none
CCOC(=O)c1ccc(-c2ccc(/C=N/NC(=O)CN(c3ccccc3Cl)S(C)(=O)=O)o2)cc1	aSyn UTR act -153
OCCCCCN=c1cc(-c2ccccc2)oc2ccc(Cl)cc12	aSyn UTR act -747
Cc1ccc(C(=O)c2cc([N+](=O)[O-])ccc2N2CCOCC2)c(C)c1	none
Cc1ccc2cc(NC(=O)Cc3ccccc3)ccc2n1	aSyn UTR act -127
S=C(Nc1ccc2[nH]ccc2c1)NC1CCCCC1	aSyn UTR act -105
C=CCNc1oc(-c2ccc(OC)cc2)nc1C#N	aSyn UTR act -135.2
O=C(NC(=S)Nc1cccc([N+](=O)[O-])c1)c1ccccc1	aSyn UTR act -170
CC(Oc1ccc(Cl)cc1Cl)c1nc(-c2ccc(NC(=O)c3cccnc3)cc2)no1 (stereo not drawn)	none
COc1ccc2nc(SCC(=O)c3ccco3)[nH]c2c1	aSyn UTR act -105
O=C(NC(=S)Nc1ccc(N2CCCC2)cc1)c1ccccc1[N+](=O)[O-]	aSyn UTR act -104.1
O=C(/C=C/c1c(F)cccc1Cl)Nc1nc2ccccc2[nH]1	aSyn UTR act -314
COc1ncccc1-c1nnn(-c2ccc(Cl)c(Cl)c2)n1	aSyn UTR act -169
CCCN1CCC(=O)N([C@H](CSc2ccc(C)cc2)c2ccccc2)CC1	aSyn UTR act -181.0
COc1ccc2cc(/C=N/NC(=O)c3ccc(CN(c4cccc(Cl)c4Cl)S(C)(=O)=O)cc3)c(Cl)nc2c1	none
Cc1ccc(OCc2nc(-c3cccnc3)no2)cc1C	aSyn UTR act -125
COc1ccc(NC(=S)Nc2ccc3snnc3c2)cc1	aSyn UTR act -107
N/C(=N\OC(=O)/C=C/c1ccccc1)c1ccncc1	aSyn UTR act -133
COc1ccc(/C=N\Nc2ccccn2)c(OC)c1	aSyn UTR act -155
CCCC(=O)Nc1nc(-c2ccc(Cl)s2)cs1	aSyn UTR act -114
Cc1ccc2nc(-c3ccccc3)cn2c1	none
COc1ccc(-c2c3c(nc4sc(C(=O)Nc5ccccc5)c(N)c24)CCC3)cc1	aSyn UTR act -128
COc1ccc(C(=O)Cn2cnc3ccccc3c2=O)cc1	aSyn UTR act -146
CCOc1cc(N(CC)CC)ccc1/C=C(/C#N)c1nc2ccccc2[nH]1	aSyn UTR act -107
CNc1ccccc(-c2ccc3ccccc3n2)c1=O	aSyn UTR act -140
Cc1cccc(-n2c(N)cc(=O)[nH]c2=S)c1	aSyn UTR act -215
COc1cccc(CCc2nc3ccccc3c(=O)n2N)c1	aSyn UTR act -67.9
CCCCNc1c(-c2ccc(SC3CCCCC3)cc2)nc2ccccn12	aSyn UTR act -83
CNC1=C(N(C(C)=O)c2ccc(Br)cc2)C(=O)c2ccccc2C1=O	none
COc1cc2c(cc1NC(=O)Nc1ccc(F)cc1)oc1ccccc12	aSyn UTR act -95
Cc1cccc(Nc2nc(-c3ccccc3)c(C(=O)Nc3cccnc3)s2)c1	aSyn UTR act -143
c1ccc2c(c1)Cc1cc(CN3CCOCC3)ccc1-2	aSyn UTR act -113
O=C(N/N=C/c1ccc2c(c1)OCO2)C1CC1	aSyn UTR act -67
CCOc1ccc(/C=N/NC(=O)c2cc3c(OC)cc(OC)c(OC)c3[nH]2)cc1	aSyn UTR act -78
Cc1ccc(C(=O)c2coc3c2C(=O)C(=O)c2ccccc2-3)cc1	aSyn UTR act -90
CSc1nnc(NC(=O)c2ccco2)s1	aSyn UTR act -77
O=[N+]([O-])c1ccccc1/C=C/c1ccc2ccccc2n1	aSyn UTR act -138
O=C(COc1ccccc1)Nc1ccc(N2CCCCC2)cc1	aSyn UTR act -74
NNC(=O)c1ccc(OCC2CC(c3ccc(Cl)cc3)=NO2)cc1 (stereo not drawn)	aSyn UTR act -74
O=C(C[n+]1cc(-c2ccccc2)n2c1CCC2)Nc1nc(-c2ccccc2)cs1	aSyn UTR act -73
Cc1ccc2c(C)c(C(=O)N3CCN(Cc4ccc5c(c4)OCO5)CC3)oc2c1C	aSyn UTR act -63.3
Cc1nc(NC(=O)c2ccccc2)sc1-c1csc(Nc2ccc(F)cc2)n1	aSyn UTR act -94
Clc1cccc2sc(N3CCOCC3)nc12	aSyn UTR act -64
Cc1ccc(-c2nnc(NC3CCCC3)s2)cc1	aSyn UTR act -143
Cc1ccc(-c2cc3c(N=O)c4ccccc4c-3n[nH]2)cc1	none
C/C(=N\N=c1/sc2ccccc2n1C)c1ccc(N2CCOCC2)cc1	aSyn UTR act -131.6
COc1ccc(C(=O)N2CCc3ccccc32)cc1	aSyn UTR act -88.8
O=C(/C=C/c1cccc(Cl)c1)c1ccc([N+](=O)[O-])o1	none
COc1ccccc1NC(CC(=O)c1ccccc1)C(=O)OCC(=O)c1ccc(C)c(C)c1 (stereo not drawn)	aSyn UTR act -127
Cc1sc(NC(=O)c2ccccc2)c(C#N)c1-c1ccccc1	aSyn UTR act -141
CC(C)Sc1nnc(Nc2ccccc2)s1	aSyn UTR act -178
O=C(Nc1nnc(C2CC2)s1)C1Cc2ccccc2CN1S(=O)(=O)c1ccccc1F (stereo not drawn)	aSyn UTR act -178
Clc1ccc(CSc2snnc2-c2ccccc2)c(Cl)c1	aSyn UTR act -121
CN1N=C2c3ccccc3CCC2C1c1ccc(C(F)(F)F)cc1 (stereo not drawn)	aSyn UTR act -71.6
CCN(C(=O)COC(=O)/C=C/c1cnc2ccccc2n1)c1ccccc1	aSyn UTR act -64.7
COc1ccc(OC)c(-c2csc(NC(=O)C3=NN(c4ccccc4)C(=O)CC3)n2)c1	aSyn UTR act -129
O=C(NNC(=O)c1cnccn1)c1ccc(Cl)c(Cl)c1	none
Cc1ccc(S(=O)(=O)c2nc(S(=O)(=O)CCO)sc2N2CCOCC2)cc1	aSyn UTR act -96
N=C1/C(=C/c2ccc(OCc3ccccc3F)cc2)C(=O)N=C2SC(CC(=O)N3CCOCC3)=NN12	aSyn UTR act -92.9
COc1ccc2c(n1)Sc1nc3ccccc3nc1N2	aSyn UTR act -136
O=C(N/N=C/c1cc(Br)cs1)c1c[nH]c2ccccc12	aSyn UTR act -68
CSc1ccc(CN(C)C(=O)c2cc3ccccc3o2)cc1	aSyn UTR act -67
O=C(CNC(=O)c1ccccc1O)N/N=C/c1cc(Br)ccc1OC(=O)/C=C/c1ccco1	none

Screening data: PubChem, Broad Institute
